Hits are enriched below; roughly 13% of the tested compounds scored in any of these assays.
Lassa entry inh: blocks Lassa virus binding to or entry into cells | AID 540256 | hit rate 1.2% among 300,000 | Lassa virus pseudotype entry inhibition, cell reporter | Potency, µM (doses to about 37.9 µM), actives largely listed as inhibitors; calls by dose curve; tested in HEK293 cells; note: nearly all actives have a fitted effect of over 50% in size
Cycloheximide cs: affects cycloheximide protein synthesis inhibition readout, counter-screen; cell reporter, cycloheximide protein synthesis inhibition counterscreen; hit rate 12% among 300,000; AID 2314; max response, %; in the data active = max response mostly above about 13%, no sharp cut-off; inactive = mostly below about 14%; note: read at 38.3 µM for the half of the compounds with a filed dose
Marburg entry inh: Marburg virus entry inhibition; Marburg virus pseudotyped entry inhibition, cell reporter; Potency, µM (top dose mostly 37.8 µM), usual class: inhibitors; hit rate 1.8% among 300,000; calls by dose curve; tested in HEK293 cells
Shiga toxin inh: inhibitors of Shiga toxin in Vero cells | Vero cells, Shiga toxin protein synthesis inhibition reporter | inhibition, % at 38.7 µM | hit rate 9.2% among 290,000 | AID 2315; in the data active = inhibition mostly above about 28%, no sharp cut-off; inactive = mostly below about 43%
FMDV inh: blocks foot and mouth disease virus; FMDV antiviral cell-based qHTS; Potency, µM (doses to about 57.9 µM), most hits filed as inhibitors; hit rate 1.2% among 410,000; AID 1159524; calls by dose curve; tested in HEK293T cells; note: read-out not given here; nearly all actives have a fitted effect of over 45% in size
HCV inh: HCV inhibition | hit rate 3.4% among 340,000 | AID 651820 | Potency, µM (series often up to 41.8 µM), actives largely listed as inhibitors | Huh7.5.1 HCVcc-Cre infection, luciferase reporter, 44 h; active = well fitted inhibition curve with a large enough effect; inconclusive = small, poorly fitted or top-dose-only effect, or another doubt; inactive = no such curve, though single readings can be large or run the other way
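HCVcc-Cre virus at an moi near 0.5 was added right after compound to cells cultured 4 h from seeding (1,000 cells/well). Luciferase activity was determined 44 h later, 15 min after substrate addition at RT.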
Each line names hits and unclear results; the compound was inactive in the other large screens.

COc1ccc(CNC(=O)COC(=O)/C=C/c2ccco2)cc1	none
COc1ccc(Nc2nc(N)nc(COc3ccc(OC)cc3)n2)cc1	none
COc1ccc(-n2cc(CNCc3cccnc3)c(-c3cccc(F)c3)n2)cc1	Marburg entry inh inconclusive
COc1ccc(Br)cc1CNC(=O)C1CCN(S(=O)(=O)N2CCCC2)CC1	none (no result: FMDV inh)
COc1cc(C(=O)N2CCN(CCc3ccncc3)CC2)cc(OC)c1OC	none (no result: Cycloheximide cs, Shiga toxin inh, HCV inh)
COCCn1c(-c2ccccc2)nc2ccccc21	Cycloheximide cs 66, Marburg entry inh inconclusive, Shiga toxin inh 96
COc1ccc(C/C(C)=N/NC(=S)Nc2ccc(C(C)C)cc2)cc1	Lassa entry inh inconclusive, Marburg entry inh inconclusive
CCCN(CC1CCCO1)C(=O)CCc1nnc(CCc2ccc(OC)cc2)o1 (stereo unspecified)	Cycloheximide cs 27.3 (no result: Lassa entry inh, Marburg entry inh)
COC(=O)C(C)n1nnc2sc(-c3ccccc3)cc2c1=O (stereo unspecified)	Lassa entry inh inconclusive, Cycloheximide cs 40.0, Marburg entry inh inconclusive, Shiga toxin inh 113.4
CCCn1cnc2c(cnn2-c2ccc(F)cc2)c1=O	Cycloheximide cs 43, Shiga toxin inh 70, HCV inh inconclusive
O=C(COC(=O)c1cc(-c2ccccc2)nc2ccccc12)Nc1ccc2c(c1)OCO2	Marburg entry inh inconclusive
COc1ccc(NC2=C(c3ccc(OC)cc3)C(=O)c3ccccc32)cc1	none
CCCC(=O)OCCNc1cc(SCCC(=O)OC)c2nonc2c1[N+](=O)[O-]	Marburg entry inh inconclusive
CC1(C(=O)NC(=S)N(Cc2ccccc2)c2ccccn2)CC1(Cl)Cl (stereo unspecified)	Cycloheximide cs 21.7
Cc1ccc(-c2csc(NC(=O)COc3ccc(N(C)S(=O)(=O)c4ccc(C)cc4)cc3)n2)cc1	Marburg entry inh inconclusive, HCV inh 7.9µM
O=C(c1ccccc1)c1cnc[nH]1	Cycloheximide cs 13
CCOC(=O)c1c(NC(=O)COc2ccc(Br)cc2)sc2c1CCCC2	none (no result: Cycloheximide cs, Marburg entry inh, Shiga toxin inh, HCV inh)
Cc1nc2ccc(NC(=O)c3ccco3)cc2s1	Cycloheximide cs 33.8, Marburg entry inh inconclusive, Shiga toxin inh 103.5
Cc1ccc(CNC(=O)c2c(O)nc3cc(C)ccn3c2=O)cc1	Marburg entry inh inconclusive (no result: Lassa entry inh, Cycloheximide cs, Shiga toxin inh, HCV inh)
Cc1[nH]c2ccccc2c1C(=O)CCl	FMDV inh 25µM, HCV inh inconclusive (no result: Lassa entry inh, Marburg entry inh)
O=C(NCc1ccc(Cl)cc1)c1n[nH]c([N+](=O)[O-])c1Cl	Cycloheximide cs 45, Shiga toxin inh 61 (no result: Lassa entry inh, Marburg entry inh)
CN(CCN1CCOCC1)Cc1nc(-c2ccccc2)no1	Cycloheximide cs 12 (no result: Lassa entry inh, Marburg entry inh)
CC(=O)c1ccc(N2CCN(S(=O)(=O)c3ccc4c(c3)NC(=O)CC(=O)N4)CC2)cc1	Cycloheximide cs 24, Shiga toxin inh 55 (no result: Lassa entry inh, Marburg entry inh)
Clc1ccc(SCc2csc(N3CCOCC3)n2)cc1	Cycloheximide cs 33, Shiga toxin inh 54, HCV inh inconclusive
Cc1noc(C)c1COC(=O)c1cccc(S(=O)(=O)N2CCOCC2)c1	HCV inh inconclusive (no result: Cycloheximide cs, Shiga toxin inh)
COC(c1ccccc1)c1nnc(CCC(=O)NC2CCCCC2)o1 (stereo unspecified)	Cycloheximide cs 17
COc1ccc(Oc2ccc(N/C=C/C(=O)C(C)(C)C)cc2)cc1	Cycloheximide cs 25.2, Shiga toxin inh 38.9, HCV inh inconclusive (no result: Lassa entry inh, Marburg entry inh)
O=C(Nc1ccccc1-c1nc2ccccc2s1)c1ccc(F)cc1	Lassa entry inh inconclusive (no result: Cycloheximide cs, Shiga toxin inh, HCV inh)
CCCn1c(-c2ccc(OC)cc2)nc2ccccc21	Cycloheximide cs 13
C=C[C@@H]1c2cc(C)ccc2N(S(=O)(=O)c2ccc(C)cc2)[C@H](c2ccc(OC(C)=O)cc2)C1(C#N)C#N	HCV inh 8.9µM (no result: Lassa entry inh, Cycloheximide cs, Marburg entry inh, Shiga toxin inh)
CCOc1ccc(CCNC(=O)C2Cc3ccccc3N2C(=O)CC)cc1 (stereo unspecified)	none (no result: Cycloheximide cs, Marburg entry inh, Shiga toxin inh, HCV inh)
COc1ccc(NC(=O)CCS(=O)(=O)c2ccccc2)c(OC)c1	Lassa entry inh inconclusive, Cycloheximide cs 15, Marburg entry inh inconclusive, Shiga toxin inh 36
O=C(Nc1c(-c2ccccc2)[nH][nH]c1=O)c1cccc(C(F)(F)F)c1	none (no result: Lassa entry inh, Cycloheximide cs, Marburg entry inh, Shiga toxin inh, HCV inh)
CCOc1ccccc1N(CC(=O)NC1CCCC1)C(=O)CCC(=O)Nc1cc(C)on1	none
COc1ccc(NC(=O)CSc2ccccc2)c(OC)c1	Lassa entry inh inconclusive, Cycloheximide cs 43, Shiga toxin inh 83
COC(=O)c1[nH]c2ccc(C)cc2c1NC(=O)CN1CCCC(C)(C)C1	Lassa entry inh inconclusive, Marburg entry inh inconclusive, HCV inh 13µM
Cc1cccc2cc(C#N)c(SCC#N)nc12	none (no result: Lassa entry inh, Marburg entry inh)
Cc1ccc(NC(=O)N/C=C/c2ccccc2)cc1	Cycloheximide cs 24, Shiga toxin inh 42
CCn1c(SCc2ccccc2)nnc1-c1cccnc1	none
C#CCn1c(S(=O)(=O)Cc2ccc(OC)cc2)nc(-c2ccccc2)c1-c1ccccc1	Lassa entry inh inconclusive, Marburg entry inh 4.1µM
S=C(Nc1ccccc1Cl)NC1CCCCCC1	Cycloheximide cs 18, Shiga toxin inh 63
CN[C@@H]1C[C@H](c2ccc(Cl)c(Cl)c2)c2ccccc21	Marburg entry inh 4.6µM, FMDV inh inconclusive (no result: Lassa entry inh, Cycloheximide cs, Shiga toxin inh, HCV inh)
COc1ccc(CCN(C)C(=O)Cc2ccc(-c3ccccc3)cc2)cc1OC	Lassa entry inh inconclusive, Cycloheximide cs 21.5, Marburg entry inh inconclusive, FMDV inh inconclusive, HCV inh 2.51µM
CCOc1ccc2nc(N3CCCC(C(=O)NCCc4ccc(SC)cc4)C3)sc2c1 (stereo unspecified)	Marburg entry inh inconclusive (no result: Lassa entry inh, Cycloheximide cs, Shiga toxin inh, HCV inh)
Cc1nc(Nc2ccc3c(c2)OCCO3)c2c(C)c(C)sc2n1	Cycloheximide cs 20.0, HCV inh inconclusive
N/C(=N\OC(=O)c1ccccc1Br)c1cccc([N+](=O)[O-])c1	Cycloheximide cs 52, Shiga toxin inh 118 (no result: Lassa entry inh, Marburg entry inh)
COc1cccc(C(=O)C2CCCN(Cc3cnn(C(C)C)c3)C2)c1 (stereo unspecified)	none
O=C(Cn1nnc(-c2cccs2)n1)OC1CCCCC1	Cycloheximide cs 18, Marburg entry inh inconclusive
COCCN1CCC(CNCc2cn(-c3cc(C)ccc3C)nc2-c2ccccc2)C1 (stereo unspecified)	HCV inh 7.94µM (no result: Lassa entry inh, Marburg entry inh)
Cc1cc(=O)[nH]c(SCC(=O)Nc2nc(-c3ccccc3)cs2)n1	none
Nc1nonc1-n1nnc(C(=O)N/N=C/c2ccc(Br)cc2)c1CN1CCOCC1	none (no result: Lassa entry inh, Marburg entry inh)
Cc1cc(C)n2ncc(/C(N)=N/OC(=O)Nc3ccc(Cl)cc3)c2n1	Cycloheximide cs 20 (no result: Lassa entry inh, Marburg entry inh)
CCSc1nnc(NC(=O)[C@@H](NC(=O)c2ccccc2F)C(C)C)s1	none
